SMILES strings stand for the structures. Inconclusive results are not listed. Values without a mark were called inactive. The call rests on the fitted dose curve; in most records, active means well fitted inhibition curve with a large enough effect; inconclusive means small, poorly fitted or top-dose-only effect; inactive means flat fitted curve, though single readings scatter.
On the % scale 0 is the no-effect control and ±100 the full control effect.

In the assay the target is Calcium and integrin-binding protein 1 (Homo sapiens) (UniProt Q99828). In words: Primary qHTS for Identification of Calcium Integrin Binding Protein 1 (CIB1) Competitor (AID 1508620). Further: top concentration of the series differs between compounds. As to conditions: CIB1-GST / FITC-alphaIIb peptide fluorescence polarization; series mostly up to 114 µM; activity change, negative = inhibition: at the top concentration. The gist of the method: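 Fluorescence polarization competition: GST-tagged CIB1 (1 uM final) preincubated with compound 15 min at room temperature, then FITC-labelled alphaIIb peptide (100 nM final) added. After 15 min at room temperature, polarization read at Ex 480/Em 540.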
Calcium and integrin-binding protein 1 (Homo sapiens), sequence (Q99828 whole entry, looked up): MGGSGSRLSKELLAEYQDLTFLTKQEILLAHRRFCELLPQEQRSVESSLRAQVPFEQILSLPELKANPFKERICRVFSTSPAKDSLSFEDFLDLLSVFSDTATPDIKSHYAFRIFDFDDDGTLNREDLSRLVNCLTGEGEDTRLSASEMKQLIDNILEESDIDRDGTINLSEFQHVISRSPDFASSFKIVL
As for `COc1ccc(C2Nc3ccccc3C(=O)N2Cc2ccco2)cc1COc1cccc(NC(C)=O)c1` (configuration not stated), the “activity change, negative = inhibition” value was 3.91%. With `COc1cc(O)c(C(CC(=O)N2CCC(C)CC2)c2ccc(OC)c(OC)c2)c(OC)c1` (configuration not stated) the figure was -2.24% [at 228 µM]; with `Cc1cc(NS(=O)(=O)c2ccc3c(c2)CCC(=O)N3)ccc1F`, 1.56%.

On to `O=[S+]([O-])(Nc1ccccc1)c1ccc(NCc2cccc(C(F)(F)F)c2Cl)cc1`, for which the “activity change, negative = inhibition” value was 2.94%. With `Cc1cc2c(s1)c1cnn(Cc3ccc(F)cc3F)c(=O)c1n2C` the figure was 2.47%; with `COc1ccc(C2Nc3ccccc3C(=O)N2Cc2ccccc2)cc1COc1cccc(C)c1` (configuration not stated), -3.92%.

For the molecule `NC(=O)C1CCN(c2nc(-c3ccccc3Br)cs2)CC1`, the “activity change, negative = inhibition” value is -0.366%.

For `COC(=O)C1CCN(C(=O)c2ccc3c(c2)ncn3-c2cccc(C)c2)CC1`, the “activity change, negative = inhibition” value was 4.56%. The same measure for `COc1cccc(Cn2ncc3c4sc(SC)cc4n(C)c3c2=O)c1`: -1.28%; for `CC(=O)Nc1sc2c(c1-c1ccc(C#N)cc1)CCNC2`: -1.39%.

As to `O=C(Nc1ccc(F)c(F)c1)Nc1nnc(-c2ccncc2)s1`, the “activity change, negative = inhibition” value is 3.77%.

Take `Cc1cc2c(s1)c1cnn(Cc3c(Cl)cccc3Br)c(=O)c1n2C`: the “activity change, negative = inhibition” value is 6.86%. Regarding `O=[S+]([O-])(c1ccc2ncsc2c1)N1CCN([S+](=O)([O-])c2c(F)cccc2F)CC1`, the “activity change, negative = inhibition” value is 6.26%. As for `COc1ccnc(NC(=S)N2CCN(c3cccc(Cl)c3Cl)CC2)c1`, the “activity change, negative = inhibition” value was -16.1%. In the case of `CCn1cnc2c(Nc3ccc(CC(=O)N=C(N)N)cc3)nc(C#N)nc21`, the “activity change, negative = inhibition” value was 2.97%.

For `COc1cc(/C=C2\C(=O)Nc3ccccc32)ccc1O`, the “activity change, negative = inhibition” value was -2.15%. For `CC(=O)c1ccc(N2CCN(S(=O)(=O)c3ccc4c(c3)n(C)c(=O)n4C)CC2)cc1`, the “activity change, negative = inhibition” value was 17%.
